± gives the standard deviation of the averaged measurements.
How the values were obtained:
[1] = test system: DLD1; assay: cell viability (CellTiter-Glo) relative to plate median (fraction of plate median); higher = more viable cells; conditions: 5 µM; treatment time 24 h; reporter: 7TFP
How it was run: (§1)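 Cells were seeded in 384-well plates; these were colorectal cancer lines stably transduced with lentiviral 7TFP or TCF4/Wnt firefly luciferase reporters. After 24 h, library compounds went in at a final 5 µM, and exposure lasted 24 h. Parallel plates were then read for firefly luciferase or CellTiterGlo luminescence, each well normalised to its plate median, with two independent replicates averaged.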

[2] = test system: HCT116; assay: as above; conditions: 5 µM; treatment time 24 h; reporter: TCF4/Wnt
How it was run: as §1

[3] = test system: SW480; assay: as above; conditions: 5 µM; treatment time 24 h; reporter: 7TFP
How it was run: as §1

[4] = test system: DLD1; assay: TCF/Wnt firefly luciferase reporter signal relative to plate median (fraction of plate median); higher = higher Wnt reporter signal; conditions: 5 µM; treatment time 24 h; reporter: 7TFP
How it was run: as §1

[5] = test system: SW480; assay: as above; conditions: 5 µM; treatment time 24 h; reporter: 7TFP
How it was run: as §1

Row | Structure (SMILES) | cell viability [1] | cell viability [2] | cell viability [3] | TCF/Wnt firefly luciferase reporter signal [4] | TCF/Wnt firefly luciferase reporter signal [5]
1 | COc1c(-c2coc3cc4c(cc3c2=O)CC(OC(C)=O)C(C)(C)O4)ccc2c1C=CC(C)(C)O2 (stereo not given) | 0.961 ± 0.0085 | 0.887 ± 0.077 | 1.01 ± 0.045 | 1.01 ± 0.32 | 1.1 ± 0.16
2 | O=C1N=C(O)NC1(c1ccccc1)c1ccccc1 | 1.06 ± 0.05 | 0.957 ± 0.015 | 1.005 ± 0.0071 | 1.08 ± 0.021 | 1.08 ± 0.021
3 | C[N+](C)(C)CCO.[Cl-] | 0.975 ± 0.0071 | 1.01 ± 0.068 | 0.929 ± 0.045 | 1.03 ± 0.021 | 1.1 ± 0.042
4 | O=C(CCCCC(=O)Nc1c(I)cc(I)c(C(=O)O)c1I)Nc1c(I)cc(I)c(C(=O)O)c1I | 1.05 | 1.08 ± 0.16 | 1.01 ± 0.03 | 1.05 ± 0.028 | 1.06 ± 0.021
5 | COc1cc2ccc(=O)oc2c(OC)c1OC | 1.05 ± 0.075 | 1.05 ± 0.064 | 1.025 ± 0.0071 | 0.993 ± 0.081 | 0.931 ± 0.045
6 | NC(N)=Nc1nc(CSCC/C(N)=N/S(N)(=O)=O)cs1 | 1 ± 0.083 | 1.01 ± 0.028 | 0.916 ± 0.054 | 1.12 ± 0.092 | 1.11 ± 0.035
7 | CO[C@H]1/C=C/O[C@@]2(C)Oc3c(C)c(O)c4c(O)c(c5c(nc6cc(C)ccn65)c4c3C2=O)NC(=O)/C(C)=C\C=C\[C@H](C)[C@H](O)[C@@H](C)[C@@H](O)[C@@H](C)[C@H](OC(C)=O)[C@@H]1C | 1.05 ± 0.093 | 1.1 ± 0.035 | 1.04 ± 0.042 | 1.05 ± 0.15 | 1.11 ± 0.071
8 | O=c1ccc2ccc(O)cc2o1 | 0.995 ± 0.036 | 0.972 ± 0.014 | 1.03 ± 0.028 | 0.936 ± 0.13 | 0.935 ± 0.042
9 | Oc1c(Cl)cc(Cl)c2cccnc12 | 0.9925 ± 0.00071 | 1.02 ± 0.081 | 0.963 ± 0.033 | 1.03 ± 0.16 | 1.07 ± 0.021
10 | Oc1cccc(O)c1 | 1.02 ± 0.072 | 0.985 ± 0.013 | 1.01 ± 0.02 | 0.873 ± 0.074 | 1.02 ± 0.055
11 | CCN(CC)CCNC(=O)c1ccc(NC(C)=O)cc1 | 1.01 ± 0.075 | 1.05 ± 0.071 | 1.06 ± 0.035 | 1.08 ± 0.028 | 1.14 ± 0.014
12 | O=CN(O)CCCC(NC(=O)C(CO)NC(=O)C1COC(c2ccccc2O)=N1)C(=O)NCCC(=O)NC1CCCN(O)C1=O (stereo not given) [Oxachelin hydrate] | 1.09 ± 0.13 | 1.11 ± 0.12 | 1.02 ± 0.05 | 1.2 ± 0.014 | 0.946 ± 0.16
13 | C/C=C/CCC(=O)c1cc(C)c(O)cc1O [Sohirnone A] | 1.04 ± 0.09 | 1.06 ± 0.1 | 0.9585 ± 0.0078 | 1.02 ± 0.082 | 0.969 ± 0.044
14 | O=c1c(-c2cc(O)c(O)c(O)c2)coc2cc(O)c(O)c(O)c12 | 1.005 ± 0.0071 | 1.1 ± 0.078 | 1.04 | 1.09 ± 0.035 | 0.93 ± 0.14
15 | C[C@@H]1[C@H]2[C@H](O[C@@H]3O[C@H](CO)[C@@H](O)[C@H](O)[C@H]3O)OC=C(C(=O)O)[C@H]2C[C@@H]1O | 1.05 ± 0.035 | 1.02 ± 0.1 | 1.03 ± 0.014 | 1.07 ± 0.1 | 1.05 ± 0.078
16 | CC(=O)O[C@@H]1CC2C(C)(C)C(=O)CC[C@]2(C)C2CC[C@]3(C)C(=CC(=O)O[C@H]3c3ccoc3)[C@@]21C (stereo not given in full) | 1.05 ± 0.12 | 1.06 ± 0.17 | 1.07 ± 0.092 | 1.06 ± 0.11 | 0.949 ± 0.087

Row | Structure (SMILES) | cell viability [1] | cell viability [2] | cell viability [3] | TCF/Wnt firefly luciferase reporter signal [4] | TCF/Wnt firefly luciferase reporter signal [5]
17 | O=c1[nH]cnc2c1ncn2[C@@H]1O[C@H](CO)[C@@H](O)[C@H]1O [Inosin] | 0.943 ± 0.12 | 0.91 ± 0.15 | 0.971 ± 0.013 | 0.67 ± 0.24 | 0.999 ± 0.13
18 | CC1=C(/C=C/C(C)=C/C=C/C(C)=C/C(=O)O)C(C)(C)CCC1 | 0.9525 ± 0.0078 | 0.973 ± 0.067 | 0.994 ± 0.052 | 0.912 ± 0.037 | 0.889 ± 0.018
19 | NC(=O)c1cccnc1 | 1.02 ± 0.021 | 1.01 ± 0.025 | 0.982 ± 0.021 | 1.16 ± 0.057 | 1.15 ± 0.11
20 | COc1cc(CO)cc2c1C(=O)c1c(O)cc(O)cc1C2=O [Carviolin] | 0.883 ± 0.19 | 0.93 ± 0.018 | 0.99 ± 0.0014 | 0.811 ± 0.1 | 0.963 ± 0.044
21 | COC(=O)/C=C/c1ccc(O)c(O)c1 [Caffeic acid methylester] | 0.918 ± 0.079 | 0.987 ± 0.12 | 0.979 ± 0.072 | 1.02 ± 0.098 | 1.04 ± 0.087
22 | CCN(Cc1ccncc1)C(=O)C(CO)c1ccccc1 (stereo not given) | 0.9915 ± 0.0035 | 0.976 ± 0.048 | 1.04 ± 0.021 | 1.04 ± 0.057 | 1.08 ± 0.078
23 | C[N+](C)(C)CC(O)CC(=O)[O-] (stereo not given) | 0.976 ± 0.03 | 1.07 ± 0.14 | 0.9395 ± 0.00071 | 1.14 ± 0.014 | 0.902 ± 0.1
24 | CC(=O)O[C@]1(C(C)=O)CC[C@H]2[C@@H]3C=C(Cl)C4=CC(=O)CC[C@]4(C)[C@H]3CC[C@@]21C | 0.905 ± 0.016 | 0.972 ± 0.082 | 1.04 ± 0.042 | 0.9805 ± 0.0064 | 1.06 ± 0.088
25 | COc1ccc2c(c1OC)C(=O)O[C@@H]2[C@H]1c2c(cc3c(c2OC)OCO3)CCN1C | 0.9895 ± 0.0092 | 0.879 ± 0.0099 | 0.995 ± 0.0014 | 0.973 ± 0.17 | 0.945 ± 0.15
26 | O=c1cc(-c2ccc(O)cc2)oc2cc(O)ccc12 | 1.06 ± 0.13 | 0.987 ± 0.1 | 0.987 ± 0.033 | 0.92 ± 0.11 | 1.04 ± 0.028
27 | COC1=C(OC)C(=O)C(C/C=C(\C)CC/C=C(\C)CC/C=C(\C)CC/C=C(/C)CC/C=C(\C)CC/C=C(\C)CC/C=C(\C)CC/C=C(\C)CC/C=C(\C)CCC=C(C)C)=C(C)C1=O | 1.02 ± 0.035 | 0.993 ± 0.067 | 1.115 ± 0.0071 | 0.98 ± 0.057 | 0.923 ± 0.15
28 | CCCCCCCCCCCCCCCC(=O)OC[C@@H](NC(=O)C(Cl)Cl)[C@H](O)c1ccc([N+](=O)[O-])cc1 | 0.96 ± 0.0042 | 0.996 ± 0.02 | 1.01 | 0.971 ± 0.028 | 1.02 ± 0.052
29 | CCc1ccc(CCOc2ccc(CC3SC(=O)NC3=O)cc2)nc1 (stereo not given) | 0.923 ± 0.048 | 0.904 ± 0.07 | 0.983 ± 0.096 | 1.015 ± 0.0071 | 1.07 ± 0.057
30 | CCCN(CCC)S(=O)(=O)c1ccc(C(=O)O)cc1 | 1.03 ± 0.054 | 1.1 ± 0.078 | 1.1 ± 0.078 | 1.12 ± 0.21 | 1.115 ± 0.0071
31 | CC(C)C1=C2[C@H]3CCC4[C@@H]5[C@H](O[C@@H]6OC[C@@H](O)[C@H](O[C@@H]4O)C65O)[C@]3(C)CC[C@@]2(C)CC1 (stereo not given in full) | 0.915 ± 0.067 | 0.862 ± 0.11 | 0.938 ± 0.011 | 0.873 ± 0.014 | 0.968 ± 0.045
32 | CC1(C)S[C@@H]2[C@H](NC(=O)Cc3ccccc3)C(=O)N2[C@H]1C(=O)O | 0.914 ± 0.0057 | 0.968 ± 0.025 | 1.02 ± 0.067 | 1.16 ± 0.11 | 0.949 ± 0.14
